What all share (experiment): qHTS profiling for inhibitors of Plasmodium falciparum proliferation (AID 504749); further: nearly all actives have a fitted effect of over 60% in size
Common to all, as to conditions: P. falciparum in erythrocytes, SYBR Green DNA, 72 h; series mostly up to 12.8 µM
Background: In qHTS, concentration-response curves come from the screen itself.

Test [1] has as its system CP185. In outline: (§1)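 Parasite proliferation within erythrocytes, 72 h exposure. Endpoint: SYBR Green I fluorescence after overnight lysis at room temperature. Controls: 0.29 uM artemisinin, DMSO.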
The subject of test [2] is CP194. In outline:
as §1

Test [3] has as its system CP201. The essentials:
as §1

In test [4] the test system is CP203. The essentials: as §1
Test [5] concerns CP211. The essentials:
as §1

Test [6] has as its system CP252. The essentials:
as §1

For test [7], the system named is CP260. The essentials:
as §1

In test [8] the test system is CP268. In outline:
as §1

For test [9], the system named is CP286. The essentials:
as §1

Test [10] concerns CP291. In outline: as §1
Test [11] deals with CP305. The essentials: as §1
Test [12] concerns CP325. In outline:
as §1

The subject of test [13] is CP329. In outline: as §1
Test [14] concerns DFO2036. The essentials: as §1
Test [15] concerns DIV14. The essentials: as §1
Test [16] concerns DIV30. The essentials:
as §1

Test [17] has as its system ECU. The essentials:
as §1

For test [18], the system named is HB3. In outline:
as §1

The test system of test [19] is ICS. In outline: as §1
Test [20] concerns TAB113. The essentials:
as §1

Data on 13 compounds can be found in PubChem BioAssay (NCATS).

Results filed as inconclusive are left out. Active and inactive are the calls of the source. The call rests on the fitted dose curve; in most records, active means well fitted inhibition curve with a large enough effect; inconclusive means small, poorly fitted or top-dose-only effect; inactive means flat fitted curve, though single readings scatter.
Potency means the concentration at half of the fitted maximal effect.

With `COc1ccc(C[C@@](C)(N)C(=O)O)cc1OC`, the Potency entry in [1], in [2], in [3], in [4], in [5] and in test [6] was “inactive” throughout. Moreover, the Potency entry in test [7], in [8], in test [9], in test [10], in test [11] and in [12] was “inactive” in each case. In addition, the Potency result in test [13], in test [14], in [15], in [16], in test [17] and in test [18] was “inactive” in each case. The Potency entry in [19] and in test [20] was “inactive” in each case.

For `CC1(C)O[C@@H]2C[C@H]3[C@H]4C[C@H](F)C5=CC(=O)CC[C@]5(C)[C@@H]4[C@H](O)C[C@]3(C)[C@]2(C(=O)CO)O1`, the Potency result in test [1], in test [2], in test [3], in [4], in test [5] and in [6] was “inactive” in each case. For the same compound, the Potency entry in [7], in test [8], in test [9], in [10], in [11] and in [12] was “inactive” each time. In addition, the Potency result in [13], in [14], in test [15], in test [16], in [17] and in test [18] was “inactive” in each case. The Potency entry in test [19] and in test [20] was “inactive” throughout.

For the compound `CNC[C@H](O)c1ccc(OC(=O)C(C)(C)C)c(OC(=O)C(C)(C)C)c1`, the Potency entry in test [1], in test [2], in test [3], in [4], in test [5] and in [6] was “inactive” throughout. For the same compound, the Potency result in test [7], in test [8], in test [9], in [10], in test [11] and in [12] was “inactive” each time. The Potency result in test [13], in [14], in test [15], in test [16], in [17] and in test [18] was “inactive” each time. Moreover, the Potency result in test [20] is “inactive”.

`CCC(=O)O[C@@H]1[C@H](C)O[C@H](O[C@H]2[C@@H](N(C)C)[C@H](O)[C@@H](O[C@@H]3[C@@H](CC=O)C[C@@H](C)[C@@H](O)/C=C\C=C/C[C@@H](C)OC(=O)C[C@@H](OC(=O)CC)[C@H]3OC)O[C@H]2C)C[C@]1(C)O`: the Potency result in test [14], in test [15], in test [16], in test [17], in test [18] and in test [20] was “inactive” in each case.

As to `COc1cc2nc(N3CCN(C(=O)[C@@H]4CCCO4)CC3)nc(N)c2cc1OC`, the Potency result in test [1], in test [2], in [3], in test [4], in test [5] and in test [6] was “inactive” each time. The Potency result in test [7], in test [8], in [9], in test [10], in [11] and in test [12] was “inactive” in each case. For the same compound, the Potency result in test [13], in test [14], in [15], in test [16], in test [17] and in test [18] was “inactive” in each case. Moreover, the Potency entry in [19] and in test [20] was “inactive” each time.

Turning to `COc1cc(N)c(Cl)cc1C(=O)N[C@H]1CCN(CCCOc2ccc(F)cc2)C[C@H]1OC`, the Potency result in test [4] and in test [8] was “inactive” throughout. In addition, the values for the Potency in test [7] and in [9] were 3.16 µM (active) and 3.55 µM (active), respectively.

As for `CC(C)(C)NC[C@H](O)COc1cccc2c1CCC(=O)N2`, the Potency entry in test [1], in [2], in test [3], in [4], in test [5] and in test [6] was “inactive” throughout. The Potency entry in test [7], in test [8], in [9], in [10], in test [11] and in test [12] was “inactive” throughout. The Potency entry in test [13], in test [14], in [15], in test [16], in test [17] and in [18] was “inactive” in each case. For the same compound, the Potency result in test [19] and in test [20] was “inactive” throughout.

Regarding `C=CCOc1ccccc1OC[C@H](O)CNC(C)C`, the Potency result in [1], in [2], in test [3], in [4], in [5] and in [6] was “inactive” throughout. Besides, the Potency entry in [7], in test [8], in [9], in test [10], in test [11] and in test [12] was “inactive” in each case. Moreover, the Potency result in test [13], in [14], in test [15], in test [16], in test [17] and in test [18] was “inactive” in each case. Besides, the Potency entry in test [19] and in test [20] was “inactive” throughout.

As for `CS(=O)(=O)c1ccc([C@H](O)[C@H](CO)NC(=O)C(Cl)Cl)cc1`, the Potency entry in test [7], in test [15], in [16], in [18] and in test [20] was “inactive” throughout.

Consider `CO[C@H]1[C@H](O[C@H]2O[C@@H](C)[C@@H](O[C@@H]3C[C@](C)(O)[C@H](OC(=O)CC(C)C)[C@H](C)O3)[C@@H](N(C)C)[C@@H]2O)[C@@H](CC=O)C[C@@H](C)[C@@H](O)/C=C\C=C/C[C@@H](C)OC(=O)C[C@H]1OC(C)=O`, for which, in [20], the Potency entry is “inactive”.

Regarding `C[C@H](Oc1ccccc1)C(=O)N[C@@H]1C(=O)N2[C@@H]1SC(C)(C)[C@@H]2C(=O)O`, the Potency entry in test [1], in test [2], in [3], in [4], in test [5] and in [6] was “inactive” throughout. Besides, the Potency result in test [7], in [8], in [9], in [10], in test [11] and in test [12] was “inactive” in each case. In addition, the Potency result in test [13], in test [14], in [15], in test [16], in test [17] and in test [18] was “inactive” each time. Also, the Potency result in [19] and in [20] was “inactive” in each case.

On to `NC(=O)N[C@H]1NC(=O)NC1=O`, for which the Potency entry in test [1], in test [2], in test [3], in [4], in [5] and in [6] was “inactive” each time. Moreover, the Potency entry in test [7], in [8], in [9], in test [10], in [11] and in test [12] was “inactive” throughout. The Potency result in test [13], in test [15], in test [16], in test [17], in test [18] and in test [19] was “inactive” throughout. Also, in [20], the Potency result was “inactive”.

With `C=CCN1C(=CCO)[C@H]2C[C@H]3[C@@H]1CC[C@@]31c3ccccc3N3C=C4[C@@H]5N(/C=C/2[C@H]31)c1ccccc1[C@]51CC[C@H]2[C@H]1C[C@@H]4/C(=C/CO)N2CC=C`, the Potency entry in [1], in test [2], in test [3], in test [4], in test [5] and in test [6] was “inactive” in each case. Also, the Potency result in [7], in test [8], in test [9], in [10], in [11] and in test [12] was “inactive” in each case. In addition, the Potency result in test [13], in [14], in test [15], in [16], in [17] and in test [18] was “inactive” in each case. For the same compound, the Potency entry in [19] and in test [20] was “inactive” throughout.
